Bioassay records as filed in PubChem BioAssay.
mHTT-CaM PPI inh – disrupts binding of mutant huntingtin to calmodulin | AID 1671202 | hit rate 3.6% among 190,000 | inhibition, % at 15 µM | AlphaScreen His-mHTT/GST-CaM binding, luminescence | P42858
Pf apPOL inh – Pf-apPOL DNA polymerase inhibition; Recombinant Pf-apPOL, molecular beacon fluorescence, 1.5 h; inhibition, % at 10 µM; hit rate 0.25% among 210,000; AID 1794808
Numbers stand for hits; n = inactive; x = not tested or not shown; ! = not confirmed by another sample. This is a sample that favours compounds with a hit; in the whole collection about 3.6% have one here. No stated cut-off is given here; in the data, active means inhibition above about 50%; inactive means the rest.

SMILES | mHTT-CaM PPI inh | Pf apPOL inh
O=[N+]([O-])c1ccc2c(c1)OC1(CCCC1)O2 | n | n
COc1ccc(S(=O)(=O)N2CCc3nc(CNC(=O)C4CCC4)n(C)c3C2)cc1 | n | n
Cc1ccc(CSc2nc3[nH]ncc3c(=O)n2-c2cccc(Cl)c2)cc1 | n | n
CCC(=O)N1CCCC(c2ccnc(-c3ccccc3)n2)C1 (configuration not stated) | n | n
Cc1c(N=Cc2ccc(N3CCOCC3)c([N+](=O)[O-])c2)c(=O)n(-c2ccccc2)n1C | n | n
O=C(Nc1ccc(Cl)cc1F)C1CCCC1 | n | n
CC(C)C1C(=O)N(Cc2cn(CCC3OCCO3)nn2)CCS(=O)(=O)N1Cc1ccc(-c2ccccc2Cl)cc1 (configuration not stated) | 66.1 | n
O=C(NCc1ccccn1)c1cc2sccc2n1CC1CC1 | n | n
O=C(Nc1ccccc1F)N1CC2CCCN2c2ccccc21 (configuration not stated) | n | n
CC(C)(C)N=C1Nc2ccccc2NC12CCCN(C(=O)COc1ccc(F)c(F)c1)C2 (configuration not stated) | 100 | n
COc1ccc(C(O)=C2C(=O)C(=O)N(CCCN(C)C)C2c2cccnc2)cc1OC (configuration not stated) | n | n
O=C(Cc1cccc(F)c1)N1CCC(c2nc(-c3ccccc3)no2)C1 (configuration not stated) | n | n
Oc1c(Cl)cc(Br)cc1C=Nc1ccc2ncccc2c1 | 82 | n
COc1ccc(S(=O)(=O)n2c([N+](=O)[O-])cnc2C)cc1OC | n | n
COCCCNC(=O)C1CCN(c2ncccc2-c2nc(-c3cccc(F)c3)no2)CC1 | n | n
Cc1onc(-c2ccc3c(c2)OCO3)c1-c1ccc(N(C)C)nc1 | n | n
CCN(c1ccc(C)c(C)c1)S(=O)(=O)c1ccc2c(c1)CC(C)N2C(C)=O (configuration not stated) | 70 | n
COc1cccc(C2=NOC(C(=O)NC3CCCC3)C2)c1 (configuration not stated) | n | n
C=CCn1c(C(=O)NCc2ccccn2)cc2sc(C)cc21 | 56 | n
Cc1ccc(-c2nc3ncccc3o2)cc1NC(=O)c1ccc(C(C)(C)C)cc1 | n | n
O=C(NC1CCCC1)C1CC(=O)N(CCc2c[nH]c3ccc(F)cc23)C1 (configuration not stated) | n | n
Cc1ccc(C=C2Oc3c(ccc4c3CN(Cc3ccccn3)CO4)C2=O)o1 | 100 | n
CCCN1CCN(c2ncc3c(n2)CCN(Cc2cccc(Br)c2)C3)CC1 | n | n
O=C(Nc1cccc([N+](=O)[O-])c1)c1ccc2nc(N3C(=O)CCC3=O)sc2c1 | n | n
C=CCSc1nnc2c3ccccc3n(Cc3cccc(C)c3)c2n1 | n | n
SMILES | mHTT-CaM PPI inh | Pf apPOL inh
COc1nn(C)cc1C(=O)Nc1nnc(-c2csc(C)n2)o1 | 58.3 | n
O=C1C=CC(=O)N1c1ccc(Br)cc1[N+](=O)[O-] | n | n
Cc1nccn1-c1ccc(CNC(=O)c2cccnc2)cc1 | n | n
Brc1ccc(C2CC(c3cccc(Br)c3)Nc3nnnn32)cc1 (configuration not stated) | n | n
Cc1cccc(NC(=O)CCS(=O)(=O)c2ccc(Br)s2)c1C | n | n
COCc1[nH]nc2c1C(c1ccc(OC)c(OC)c1)C(C#N)=C(N)O2 (configuration not stated) | n | n
CN(C(=O)c1ccc([N+](=O)[O-])o1)c1ccccc1 | n | n
O=C(Cn1cccc1-c1nnc(C2CCC2)o1)Nc1cccc(Br)c1 | n | n
CCOCC(=O)N1CCCC(c2ccnc(Nc3ccc(C)cc3)n2)C1 (configuration not stated) | n | n
CC(C)OC(=O)C1(C(=O)OC(C)C)CC2(COC(c3ccccc3)OC2)C1 | n | n
O=C(O)CCn1c2c(sc1=O)C1c3ccccc3OCC1CS2 (configuration not stated) | n | n
COCOCCn1cc(CN2CCS(=O)(=O)N(Cc3ccc(-c4ccc(Cl)cc4)cc3)C(C)C2=O)nn1 (configuration not stated) | n | n
N#Cc1c(-c2cccs2)cc(-c2ccco2)[nH]c1=O | x | 71.5
Cc1cccc(-c2noc(-c3ccc(N4CCCCC4)nc3)n2)c1 | n | n
O=C(Nc1cccnc1)c1ccc([N+](=O)[O-])o1 | n | n
CCC(=O)N(CCC(c1ccc2c(c1)OCO2)c1ccccc1OC)Cc1ccc2c(c1)OCO2 (configuration not stated) | n | n
COc1ccc(-n2nc3ccc(NC(=O)c4ccc([N+](=O)[O-])o4)cc3n2)cc1 | n | n
NS(=O)(=O)c1ccc2c(c1)C1C=CCC1C(C(=O)O)N2 (configuration not stated) | n | n
COc1cccc(C2CC(c3cccc(OC)c3OC)n3ncnc3N2)c1 (configuration not stated) | n | n
O=C1C(=O)N(Cc2ccc(Br)cc2)c2ccc([N+](=O)[O-])cc21 | n | n
CC1=NN(c2cc(C)nc(-c3ccccc3O)n2)C(=O)C1 | 56.2 | n
Cc1ccc(-c2ccc(OCC(=O)NCc3ccco3)cc2)cc1 | n | n
COc1cc(/C=C/c2ccc3cccc(O)c3n2)c(Br)cc1O | n | n
COc1ccc(S(=O)(=O)NCCC2CCN(C(=O)c3ccccc3)CC2)cc1Cl | n | n
Cc1ccc(C2=NN(C(=O)CN3CCOCC3)C(c3ccccc3Cl)C2)cc1 (configuration not stated) | n | n
SMILES | mHTT-CaM PPI inh | Pf apPOL inh
CCN(CC)c1ccc(NC(=O)c2ccc(OC)c([N+](=O)[O-])c2)cc1 | 62 | n
CN(c1cccc(F)c1)c1cc2c(c3c1ccn3C)C1CCC2O1 (configuration not stated) | 93.4 | n
COc1ccc(OC)c(Nc2ncc3c(n2)CCN(Cc2cccc(C)c2)C3)c1 | 64.1 | n
Cc1nc(-c2ccccc2O)n(-c2ccccc2)n1 | n | n
CN1C(=O)c2ccccc2C(C(=O)Nc2ccc(F)cc2Cl)C1c1ccc(F)cc1 (configuration not stated) | n | n
CCc1ccc(C(Nc2ccccn2)c2ccc3cccnc3c2O)cc1 (configuration not stated) | 97.0 | n
CN1CCN(c2ccc([N+](=O)[O-])c(-n3nc(-c4ccccc4)c4ccccc4c3=O)c2)CC1 | 55! | n
OC(COCCC12CC3CC(CC(C3)C1)C2)CN1CCN(c2ccccn2)CC1 (configuration not stated) | n | n
CC(=O)c1cccc(NC(=O)CN(C)S(=O)(=O)c2ccc3[nH]c4c(c3c2)CCCC4)c1 | n | n
CCN(CC)c1cc2c(c3c1ccn3C)C1CCC2O1 (configuration not stated) | n | n
COc1ccc(C(Nc2cc(C)ccn2)c2ccc3cccnc3c2O)cc1O (configuration not stated) | 100 | n
COc1ccc(NC(=O)c2ncn[nH]2)c([N+](=O)[O-])c1 | 100 | n
COc1ccc2[nH]cc(CCN3CC(C(=O)Nc4cccc(C)c4C)CC3=O)c2c1 (configuration not stated) | n | n
O=C(Nc1ncn[nH]1)c1cccc(Br)c1 | n | n
Cc1ccc(C2CC(c3ccco3)=Nc3ccccc3S2)cc1 (configuration not stated) | 64.0 | n
CCOc1c(Br)cc(C2Nc3ccc([N+](=O)[O-])cc3C3C=CCC32)cc1OC (configuration not stated) | 58.0 | n
OC(COCCC12CC3CC(CC(C3)C1)C2)CN1CCN(c2ccccc2)CC1 (configuration not stated) | 55 | n
CSc1nc2c(c(Nc3ccccc3C)n1)CCC2 | n | n
CCOc1cc(/C=C(\C#N)c2[nH]nc(N)c2C#N)ccc1O | 73 | n
CC[C@@H]1C(=O)[C@H](Cc2ccccc2)[C@H]2CCCC(=O)N3CC[C@@H]1[C@@H]23 | n | n
COc1cc(C=C2SC(=S)N(c3ccc(C(=O)O)c(O)c3)C2=O)cc(OC)c1OC | n | n
